Source: PubChem BioAssay
This excerpt belongs to a sample that is enriched for hits.
Pf Dd2 growth – qHTS Primary assay for Inhibitors of Plasmodium falciparum Dd2 growth in vitro. P. falciparum Dd2 growth, SYBR Green, 72 h. Potency, µM (doses to about 28.9 µM), actives largely listed as inhibitors. actives 4.3% (n = 120,000); active = well fitted inhibition curve with a large enough effect; also: nearly all actives have a fitted effect of over 65% in size
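Infected erythrocytes (Dd2, 0.3% parasitemia, 2.5% hematocrit final) are added to compound in RPMI-1640/Albumax II medium, grown 72 h at 37C in low oxygen, then lysed with saponin/Triton-X containing SYBR Green and read by fluorescence.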
Each line names hits and unclear results; the compound was inactive in the other large screens.

CNC(=O)[C@H]1C[C@H](Oc2cccnc2)CN1C(=O)NCc1ccccc1	none
CCN1CC(CN(C)Cc2nc(Cc3cccc(F)c3)no2)CC1=O (configuration not stated)	none
COc1cc2c(cc1C(=O)N1CCNCC(O)C1)CCC2 (configuration not stated)	none
c1cncc(Nc2cc3c(cn2)CN(Cc2ccc4[nH]ccc4c2)CCN3)c1	Pf Dd2 growth 2.82µM
CN(C)[S+](=O)([O-])c1ccc2c(c1)OCCN(Cc1ccc(Cl)cn1)C2	none
CCCCN(C)CCCNC(=O)Cn1ncc2c3ccccc3n(Cc3cccc(Cl)c3)c2c1=O	Pf Dd2 growth 5.62µM
Cn1cc(CN2CCN3CCCC3C2)c(-c2ccc(C3CCCCC3)cc2)n1 (configuration not stated)	Pf Dd2 growth 8.9µM
CC(=O)N1C[C@@H](CN(C)C)[C@H](NC(=O)Cc2ccc(OC(F)(F)F)cc2)C1	none
COc1ccccc1Cn1cc(C(=O)c2ccc(Cl)cc2)c(=O)c2ccccc21	none
O=C(NCC1CCCO1)c1ccc2oc(-c3ccc(C(F)(F)F)cc3)nc2c1 (configuration not stated)	none
Cc1nc(N2CCC(NC(=O)c3ccsc3)CC2)cc(C(F)(F)F)n1	none
O=C1Nc2cnccc2C2(CCN([S+](=O)([O-])c3cccc(C(F)(F)F)c3)C2)O1 (configuration not stated)	none
CCn1ccc(C(=O)N2CCC3(CC2)CC(c2nc(C)no2)N(C)C3)n1 (configuration not stated)	none
COCCCNC(=O)CCCN1C(=O)COc2ccc(C(=O)COc3cccc(C)c3C)cc21	none
O=C(NCc1ccc2nonc2c1)[C@@]12CNC[C@@H]1CN(C1CCCC1)C2	Pf Dd2 growth 7.9µM
Cc1ccc(C2C=C(c3ccccc3)Nc3nc(NS(C)(=O)=O)nn32)cc1 (configuration not stated)	none
CCn1ccc(C(=O)N2CCc3c(nc(-c4ccc(OC)cc4)[nH]c3=O)C2)n1	none
Cc1ccc(Cl)cc1-n1ncc2c(N3CCCCCC3)ncnc21	none
CC(C)c1cc(C(=O)N2CCCC(c3ccccc3)(c3ccccc3)C2)n(C)n1	Pf Dd2 growth 3.16µM
CN1c2cc(C(=O)NCc3ccc(F)cc3F)ccc2C(=O)N2CCCC21 (configuration not stated)	none
O=C(c1cccs1)N1CCC(c2n[nH]c(=O)n2Cc2ccc(F)cc2)CC1	none
COC[C@@H]1CN(C(=O)Cc2ccc(OC)cc2)C[C@H]1c1nc(C)no1	none
O=[S+]([O-])(c1ccc(Br)cc1)c1nnn2c1nc(N1CCC(F)CC1)c1ccccc12	none
COC(=O)[C@@H]1Cc2c([nH]c3ccccc23)[C@H]2C[C@H](NCCN3CCOCC3)C[C@@H](c3ccc(F)cc3)N21	Pf Dd2 growth 11.2µM
COC(=O)[C@H](Cc1ccc(OC)cc1)NC(=O)[C@@H]1CN(C(=O)NC(C)C)CCN1C(=O)c1cccs1	none
O=C1Nc2ccc(-c3ccc4c(c3)OCO4)cc2C(=O)N2CCN(C(=O)c3cccs3)C[C@@H]12	Pf Dd2 growth 13µM
O=C(O)c1[nH]ncc1CN1CCc2[nH]nc(-c3ccc(-c4ccccc4)cc3)c2C1	none
O=C(NCCn1cc(SCc2ccccc2)c2ccccc21)c1cccs1	none
OCC1CN(c2ccncn2)CC12CCN(CC1CCCCC1)CC2 (configuration not stated)	none
CCn1cc(S(=O)(=O)N2CCC(c3noc(-c4ccccn4)n3)C2)cn1 (configuration not stated)	none
CO[C@H]1C(=O)N(C(C)C)[C@H]1C1CCN(S(=O)(=O)Cc2ccccc2)CC1	none
Cc1ccccc1Nc1c(-c2c[nH]c3ccccc23)nc2ccc(Cl)cn12	none
Cc1cccc(C)c1-n1ncc(C(=O)NCCN2CCN(C)CC2)c1C1CCN(C(=O)OC(C)(C)C)CC1	none
CC(C)C[C@@H]1N[C@H](C(=O)N2CCOCC2)Cc2cn(CC3CC3)c3cccc1c23	none
Cc1c(Cl)cccc1-n1ncc(C(=O)NCCN2CCN(C)CC2)c1C1CCN(C(=O)OC(C)(C)C)CC1	Pf Dd2 growth 11µM
O=C(NC[C@H]1O[C@@H](CO)[C@@H](O)[C@H]1N1CCN(c2ccc(F)cc2)CC1)c1ccc(F)c(Cl)c1	none
COCCOc1ccnc(-c2noc([C@@H]3CCCN3C3CCC3)n2)c1	none
CN(C(=O)c1cc2ccccc2s1)C1CCCN(C2Cc3ccccc3C2)C1 (configuration not stated)	none
Cc1nc(N2CCC(NC(=O)Cc3cccs3)CC2)cc(C(F)(F)F)n1	none
CN(C)S(=O)(=O)c1ccc(C(=O)N2CC(=O)Nc3ccc(Br)cc3C2c2ccc(F)cc2)cc1 (configuration not stated)	none
Cc1ccc(C(=O)c2cn(Cc3ccccc3)c3ccccc3c2=O)cc1	none
Cc1ccc(S(=O)(=O)NCC2(C)CCOCC2)c(C)c1	none
COc1ccc(CN2C(=O)COC[C@H]2C(=O)Nc2ccc(Cl)cc2)c(OC)c1	none
CCOc1ccc2c(c1)c(=O)c(C(=O)c1ccc3c(c1)OCO3)cn2Cc1ccc(F)cc1	none
CN(C(=O)CN1C(=O)NC(c2ccc(Cl)cc2)C2=C1COC2=O)c1ccccc1 (configuration not stated)	none
COCCC(=O)N1CC(F)(F)C[C@H]1c1nc(C2CC2)no1	none
COc1ccc(C(=O)c2cn(Cc3cccc(C)c3)c3cc4c(cc3c2=O)OCO4)cc1	none
O=C1NCCCCCCN(Cc2ccncc2)[C@@H]2CN(S(=O)(=O)Cc3cccc(F)c3)CC[C@H]12	Pf Dd2 growth 8.9µM
CCC(=O)Nc1ccc2nc(SCCOc3cccc(C)c3)sc2c1	none
CCc1noc(-c2nc(-c3cccc(F)c3)no2)n1	none
O=C1NCc2ccccc2CC12CCCN2Cc1ccc(Cl)s1 (configuration not stated)	Pf Dd2 growth 10µM
Cc1noc([C@@H]2CC(F)(F)CN2C(=O)CCc2c(C)noc2C)n1	none
O=C1CCN(S(=O)(=O)c2ccccc2)CCCN(Cc2ccccn2)CCN1	none
O=S(=O)(N[C@H]1[C@H](O)[C@H](O)C[C@@H]1c1cncnc1)c1ccc(C(F)(F)F)cc1	none
Cc1cccc(Cn2nnc(C(=O)Nc3cc(C)ccc3C)c2N)c1	Pf Dd2 growth 2µM
O=C(c1ccccc1)N1CC[C@H](c2nc3ccc(F)cc3[nH]2)C1	none
CCOC(=O)c1c(C)[nH]c(C)c1S(=O)(=O)N1CCC(C(=O)N2CCN(c3ccccc3F)CC2)CC1	none
O=C(C[C@@H]1C[C@H]2O[C@H](CNC3CCCCC3)[C@@H](O)[C@H]2O1)N1CCOCC1	none
COC(=O)c1ccc(NC(=O)CC2Nc3cc(C)c(C)cc3NC2=O)cc1 (configuration not stated)	Pf Dd2 growth 4µM
O=C1CS(=O)C2(CCNCC2)N1Cc1cccc(F)c1 (configuration not stated)	none
CCOC(=O)C1(Cc2ccccc2F)CCCN(C(=O)c2ccc(-n3ccnc3)cc2)C1 (configuration not stated)	none
Cc1cc(F)ccc1NC(=O)CCC1CCCN(C(=O)CC2=CCCCC2)C1 (configuration not stated)	none
CNc1ccc(-c2noc([C@@H]3CCCN3Cc3cnc4ccccc4c3)n2)cn1	none
COCCNC(=O)c1coc(COc2ccc3c(c2)C(c2cccc(F)c2)N(C(=O)C(C)C)CC3)n1 (configuration not stated)	none
Cn1cc(C2CCN(C(=O)c3c(Cl)cc(Cl)cc3Cl)CC2)c2ccccc21	Pf Dd2 growth 8.9µM
Cc1nc(N2CCC(NC(=O)c3ccccc3Cl)CC2)cc(C(F)(F)F)n1	none
